Assays:
Assay in all cases: log2 ratio of Biotin-Ahx-Ub-VS probe labelling (fragment/DMSO); higher = less target engagement (more negative = stronger competition), active = hit call of the paper (q ≤ 0.05, log2 ratio ≤ -1)
Settings in all cases: compound concentration: 200 uM; treatment time: 3 h
USP19 = biological target: T1, USP19 (UniProt O94966)
T1 sequence (whole entry): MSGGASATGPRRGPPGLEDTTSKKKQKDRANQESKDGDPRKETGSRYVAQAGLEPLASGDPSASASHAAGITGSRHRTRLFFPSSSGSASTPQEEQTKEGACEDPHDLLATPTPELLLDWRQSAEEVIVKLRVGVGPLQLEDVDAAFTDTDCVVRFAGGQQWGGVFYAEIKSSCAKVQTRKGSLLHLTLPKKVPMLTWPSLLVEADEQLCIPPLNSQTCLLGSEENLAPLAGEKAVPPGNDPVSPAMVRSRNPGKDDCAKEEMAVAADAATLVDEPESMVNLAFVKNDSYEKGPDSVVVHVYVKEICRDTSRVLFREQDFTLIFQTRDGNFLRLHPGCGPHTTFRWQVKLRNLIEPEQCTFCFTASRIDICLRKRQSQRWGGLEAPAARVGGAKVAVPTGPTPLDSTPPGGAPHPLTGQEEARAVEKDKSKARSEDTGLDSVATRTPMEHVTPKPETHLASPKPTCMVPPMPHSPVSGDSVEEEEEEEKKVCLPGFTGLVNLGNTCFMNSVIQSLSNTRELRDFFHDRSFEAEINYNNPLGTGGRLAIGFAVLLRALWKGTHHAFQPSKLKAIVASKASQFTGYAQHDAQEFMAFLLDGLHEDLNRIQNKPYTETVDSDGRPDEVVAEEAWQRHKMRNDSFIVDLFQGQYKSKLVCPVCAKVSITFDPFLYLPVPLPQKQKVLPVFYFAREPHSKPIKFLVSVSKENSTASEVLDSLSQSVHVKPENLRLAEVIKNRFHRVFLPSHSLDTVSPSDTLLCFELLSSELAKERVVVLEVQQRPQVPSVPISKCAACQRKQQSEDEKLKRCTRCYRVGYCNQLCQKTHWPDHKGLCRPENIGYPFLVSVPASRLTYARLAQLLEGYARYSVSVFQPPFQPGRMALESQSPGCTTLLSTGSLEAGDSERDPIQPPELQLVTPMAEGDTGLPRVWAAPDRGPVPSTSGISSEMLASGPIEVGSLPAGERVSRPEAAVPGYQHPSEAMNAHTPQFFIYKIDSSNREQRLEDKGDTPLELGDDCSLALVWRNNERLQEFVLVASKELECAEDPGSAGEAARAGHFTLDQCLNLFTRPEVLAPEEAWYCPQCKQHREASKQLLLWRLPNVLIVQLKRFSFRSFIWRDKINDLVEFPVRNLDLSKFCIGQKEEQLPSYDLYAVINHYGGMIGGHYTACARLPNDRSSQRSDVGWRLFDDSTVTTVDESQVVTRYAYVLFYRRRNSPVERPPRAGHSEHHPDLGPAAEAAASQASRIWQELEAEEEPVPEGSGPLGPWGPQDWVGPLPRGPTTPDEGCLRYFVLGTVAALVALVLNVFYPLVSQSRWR
In short: (§1)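 HEK293T lysate in Tris/CHAPS/IGEPAL buffer with protease inhibitors (495 µg per sample) was given fragment at 200 µM or vehicle for 3 h, in triplicate. It then received Biotin-Ahx-Ub-VS at 0.5 µM final for 1 h. Labelled DUBs were NeutrAvidin-enriched, digested with LysC and trypsin, and run by diaPASEF LC-MS/MS. Values are average log2 fragment/vehicle ratios by unpaired t-test on global-median-normalised Spectronaut quantities of proteins with ≥2 unique peptides.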

USP22 = biological target: T2, USP22 (UniProt Q9UPT9)
T2 sequence (whole entry): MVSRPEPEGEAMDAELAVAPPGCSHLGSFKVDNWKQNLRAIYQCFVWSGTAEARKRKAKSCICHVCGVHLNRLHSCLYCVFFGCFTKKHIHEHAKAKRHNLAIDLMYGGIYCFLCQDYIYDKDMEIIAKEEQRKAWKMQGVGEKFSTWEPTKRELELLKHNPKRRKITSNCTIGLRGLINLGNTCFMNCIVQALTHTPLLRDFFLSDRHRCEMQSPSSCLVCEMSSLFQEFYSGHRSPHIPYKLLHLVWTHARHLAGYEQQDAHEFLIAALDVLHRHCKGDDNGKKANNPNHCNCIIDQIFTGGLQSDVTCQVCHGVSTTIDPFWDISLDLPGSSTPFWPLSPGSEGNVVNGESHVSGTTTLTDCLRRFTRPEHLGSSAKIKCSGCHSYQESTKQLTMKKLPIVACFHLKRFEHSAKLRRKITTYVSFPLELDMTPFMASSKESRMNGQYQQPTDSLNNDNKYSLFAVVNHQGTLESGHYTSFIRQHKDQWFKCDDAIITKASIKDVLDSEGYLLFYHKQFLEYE
In short: as §1

USP24 = USP24 (UniProt Q9UPU5)
Sequence of USP24 (Q9UPU5 whole entry): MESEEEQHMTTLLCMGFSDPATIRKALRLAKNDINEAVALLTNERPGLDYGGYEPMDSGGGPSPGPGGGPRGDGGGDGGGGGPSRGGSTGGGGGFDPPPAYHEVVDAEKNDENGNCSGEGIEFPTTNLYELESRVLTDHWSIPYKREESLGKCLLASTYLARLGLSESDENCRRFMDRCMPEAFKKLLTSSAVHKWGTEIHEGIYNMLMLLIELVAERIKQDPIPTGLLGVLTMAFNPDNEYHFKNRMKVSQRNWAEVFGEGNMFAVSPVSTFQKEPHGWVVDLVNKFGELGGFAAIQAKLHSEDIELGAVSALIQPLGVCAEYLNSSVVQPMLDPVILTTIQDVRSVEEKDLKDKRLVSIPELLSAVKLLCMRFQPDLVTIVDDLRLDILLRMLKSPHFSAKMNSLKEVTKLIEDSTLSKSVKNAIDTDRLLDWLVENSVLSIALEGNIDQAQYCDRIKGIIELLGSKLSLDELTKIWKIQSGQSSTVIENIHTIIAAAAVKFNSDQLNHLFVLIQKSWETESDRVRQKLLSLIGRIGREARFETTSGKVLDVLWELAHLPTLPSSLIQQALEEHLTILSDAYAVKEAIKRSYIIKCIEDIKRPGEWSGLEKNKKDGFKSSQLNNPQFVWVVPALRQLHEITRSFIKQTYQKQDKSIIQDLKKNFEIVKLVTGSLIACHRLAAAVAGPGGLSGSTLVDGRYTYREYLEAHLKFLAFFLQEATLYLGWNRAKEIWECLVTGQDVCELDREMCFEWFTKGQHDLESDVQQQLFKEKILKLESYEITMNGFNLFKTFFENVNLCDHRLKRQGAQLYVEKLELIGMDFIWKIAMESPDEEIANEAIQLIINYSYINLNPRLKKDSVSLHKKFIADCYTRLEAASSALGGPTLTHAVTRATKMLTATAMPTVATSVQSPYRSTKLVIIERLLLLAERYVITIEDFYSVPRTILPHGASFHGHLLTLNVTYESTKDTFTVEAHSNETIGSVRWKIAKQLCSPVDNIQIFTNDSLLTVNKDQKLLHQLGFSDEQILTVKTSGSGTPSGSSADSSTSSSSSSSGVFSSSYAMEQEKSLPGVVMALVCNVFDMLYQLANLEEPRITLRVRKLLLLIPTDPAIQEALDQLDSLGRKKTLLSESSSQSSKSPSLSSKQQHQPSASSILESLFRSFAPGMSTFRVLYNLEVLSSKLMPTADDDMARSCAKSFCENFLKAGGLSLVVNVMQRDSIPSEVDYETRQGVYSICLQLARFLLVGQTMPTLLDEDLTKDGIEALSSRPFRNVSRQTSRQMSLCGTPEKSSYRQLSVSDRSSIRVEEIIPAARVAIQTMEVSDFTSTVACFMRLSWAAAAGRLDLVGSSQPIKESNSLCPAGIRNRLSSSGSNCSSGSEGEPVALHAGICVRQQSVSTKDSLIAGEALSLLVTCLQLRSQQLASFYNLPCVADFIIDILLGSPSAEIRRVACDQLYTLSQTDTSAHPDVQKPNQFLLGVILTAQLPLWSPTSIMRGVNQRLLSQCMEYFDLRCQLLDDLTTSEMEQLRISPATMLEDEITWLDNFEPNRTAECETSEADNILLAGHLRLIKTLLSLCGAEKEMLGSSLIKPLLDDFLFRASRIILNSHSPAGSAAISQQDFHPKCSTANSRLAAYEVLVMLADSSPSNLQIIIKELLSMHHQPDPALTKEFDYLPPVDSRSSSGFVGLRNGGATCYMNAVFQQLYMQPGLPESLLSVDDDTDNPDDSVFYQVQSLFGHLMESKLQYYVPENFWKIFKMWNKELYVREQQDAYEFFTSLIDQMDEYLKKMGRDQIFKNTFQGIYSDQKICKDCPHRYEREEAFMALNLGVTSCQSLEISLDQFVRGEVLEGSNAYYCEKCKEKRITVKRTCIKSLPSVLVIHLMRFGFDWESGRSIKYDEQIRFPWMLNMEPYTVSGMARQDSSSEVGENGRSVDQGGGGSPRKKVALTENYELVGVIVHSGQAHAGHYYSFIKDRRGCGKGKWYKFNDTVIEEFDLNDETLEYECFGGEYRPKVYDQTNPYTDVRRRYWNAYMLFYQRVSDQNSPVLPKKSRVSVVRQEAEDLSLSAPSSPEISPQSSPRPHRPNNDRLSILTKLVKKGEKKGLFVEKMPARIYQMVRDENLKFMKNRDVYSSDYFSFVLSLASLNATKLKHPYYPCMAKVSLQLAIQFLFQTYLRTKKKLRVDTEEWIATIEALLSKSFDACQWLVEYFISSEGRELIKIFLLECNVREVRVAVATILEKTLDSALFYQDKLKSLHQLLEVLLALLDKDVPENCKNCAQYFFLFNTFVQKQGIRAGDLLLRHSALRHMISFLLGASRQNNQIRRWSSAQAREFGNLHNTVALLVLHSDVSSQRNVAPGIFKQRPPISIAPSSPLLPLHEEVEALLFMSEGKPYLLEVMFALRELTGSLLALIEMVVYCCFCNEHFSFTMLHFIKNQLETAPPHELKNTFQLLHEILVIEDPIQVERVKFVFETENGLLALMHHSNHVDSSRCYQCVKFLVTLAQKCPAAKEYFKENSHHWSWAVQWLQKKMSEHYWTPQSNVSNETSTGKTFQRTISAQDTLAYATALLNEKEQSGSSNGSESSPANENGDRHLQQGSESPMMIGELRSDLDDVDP
In short: as §1

USP25 = biological target: T3, USP25 (UniProt Q9UHP3)
T3 sequence (whole entry): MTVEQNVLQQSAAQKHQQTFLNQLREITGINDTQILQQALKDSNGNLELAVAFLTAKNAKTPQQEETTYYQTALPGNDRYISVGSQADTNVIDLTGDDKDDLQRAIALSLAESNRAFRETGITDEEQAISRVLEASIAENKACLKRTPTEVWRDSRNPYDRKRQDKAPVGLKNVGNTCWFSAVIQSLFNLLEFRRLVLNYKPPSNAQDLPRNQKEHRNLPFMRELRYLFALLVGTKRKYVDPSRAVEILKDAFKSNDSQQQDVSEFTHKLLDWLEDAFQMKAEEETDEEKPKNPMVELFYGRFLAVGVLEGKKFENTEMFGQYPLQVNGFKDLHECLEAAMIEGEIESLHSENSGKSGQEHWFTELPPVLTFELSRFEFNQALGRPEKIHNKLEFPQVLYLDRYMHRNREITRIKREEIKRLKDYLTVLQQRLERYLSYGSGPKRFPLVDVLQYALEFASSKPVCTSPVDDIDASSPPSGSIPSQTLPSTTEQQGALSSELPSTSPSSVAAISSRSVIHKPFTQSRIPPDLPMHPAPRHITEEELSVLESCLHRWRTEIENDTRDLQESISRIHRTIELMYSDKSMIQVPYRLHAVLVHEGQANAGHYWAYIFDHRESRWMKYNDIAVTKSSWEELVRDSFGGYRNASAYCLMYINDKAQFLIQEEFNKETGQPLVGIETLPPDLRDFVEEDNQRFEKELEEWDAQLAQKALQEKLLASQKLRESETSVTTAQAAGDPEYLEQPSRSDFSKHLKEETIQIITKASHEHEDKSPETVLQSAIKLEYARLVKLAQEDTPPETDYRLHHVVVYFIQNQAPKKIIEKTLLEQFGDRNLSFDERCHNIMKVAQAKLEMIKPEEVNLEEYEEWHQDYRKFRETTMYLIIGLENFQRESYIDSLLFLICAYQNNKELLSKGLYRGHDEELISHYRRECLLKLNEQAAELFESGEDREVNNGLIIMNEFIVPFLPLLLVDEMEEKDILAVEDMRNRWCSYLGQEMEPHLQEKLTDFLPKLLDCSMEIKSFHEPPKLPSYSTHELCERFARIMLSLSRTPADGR
In short: as §1

USP28 = biological target: T4, USP28 (UniProt Q96RU2)
T4 sequence (whole entry): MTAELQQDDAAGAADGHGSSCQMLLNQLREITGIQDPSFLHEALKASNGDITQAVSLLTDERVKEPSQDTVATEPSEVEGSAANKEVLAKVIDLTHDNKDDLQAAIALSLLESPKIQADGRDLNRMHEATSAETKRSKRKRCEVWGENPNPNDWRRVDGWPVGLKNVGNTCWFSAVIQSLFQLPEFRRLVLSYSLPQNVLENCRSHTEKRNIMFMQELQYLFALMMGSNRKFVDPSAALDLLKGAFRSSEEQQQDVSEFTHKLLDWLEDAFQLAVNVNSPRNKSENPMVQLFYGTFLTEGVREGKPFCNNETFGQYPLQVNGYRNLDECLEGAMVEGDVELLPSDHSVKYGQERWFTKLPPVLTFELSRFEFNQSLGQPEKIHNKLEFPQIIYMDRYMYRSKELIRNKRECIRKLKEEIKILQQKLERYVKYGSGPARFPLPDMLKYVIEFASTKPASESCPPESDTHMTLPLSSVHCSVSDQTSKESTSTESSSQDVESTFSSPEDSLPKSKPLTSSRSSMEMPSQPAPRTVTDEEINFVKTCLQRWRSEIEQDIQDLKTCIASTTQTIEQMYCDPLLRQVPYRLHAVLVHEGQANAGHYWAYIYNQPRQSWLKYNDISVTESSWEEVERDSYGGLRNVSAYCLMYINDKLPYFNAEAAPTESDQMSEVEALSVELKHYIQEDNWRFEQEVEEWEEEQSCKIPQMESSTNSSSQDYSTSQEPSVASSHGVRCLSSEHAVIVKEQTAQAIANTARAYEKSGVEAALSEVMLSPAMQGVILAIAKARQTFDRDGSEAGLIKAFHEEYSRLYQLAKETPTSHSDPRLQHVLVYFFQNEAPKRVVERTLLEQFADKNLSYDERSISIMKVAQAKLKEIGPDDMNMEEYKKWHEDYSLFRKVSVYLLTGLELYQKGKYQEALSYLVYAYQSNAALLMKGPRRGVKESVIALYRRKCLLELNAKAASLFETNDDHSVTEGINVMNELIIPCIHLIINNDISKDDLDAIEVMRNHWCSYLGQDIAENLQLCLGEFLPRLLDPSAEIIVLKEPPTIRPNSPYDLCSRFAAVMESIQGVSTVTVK
In short: as §1

Measured: log2 ratio of Biotin-Ahx-Ub-VS probe labelling

Cl.O=C(CCl)N1CC(c2ccc(Br)cn2)C1
inactive: USP19 -0.658 | USP22 -0.346 | USP24 -0.76 | USP25 -0.491 | USP28 -0.738

Reference: the supplement of paper PMC11732987, “Enantioselective OTUD7B fragment discovery through chemoproteomics screening and high-throughput optimisation” (Communications Chemistry, 2025)
